Binding signal data for 1 sequence are collected here from publication PMC7862700, “An all-to-all approach to the identification of sequence-specific readers for epigenetic DNA modifications on cytosine”.

Experiment in all cases: DAPPL (digital affinity profiling via proximity ligation, sequencing); 10 mM Tris-HCl pH 7.5, 50 mM NaCl, 1 mM DTT, 4% glycerol, room temperature, 30 min; GST-TFs on glutathione beads, 16-mer random dsDNA library, 0.1% formaldehyde crosslink after washing; high values mean tight binding
One experiment deals with T1, FEV (Homo sapiens, UniProt Q99581 1-238).
T1 sequence: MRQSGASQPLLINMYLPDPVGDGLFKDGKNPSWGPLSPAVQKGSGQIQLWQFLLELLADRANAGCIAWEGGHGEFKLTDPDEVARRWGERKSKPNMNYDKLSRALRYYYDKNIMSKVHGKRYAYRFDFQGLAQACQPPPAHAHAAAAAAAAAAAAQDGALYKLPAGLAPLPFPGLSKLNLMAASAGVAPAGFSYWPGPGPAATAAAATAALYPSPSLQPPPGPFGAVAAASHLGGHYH
The settings on record: protein: recombinant; tags: N-terminal GST; dsDNA, one strand shown. In outline:
(§1)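 Binding signal is each hexamer's read frequency for a factor divided by its frequency in the tag-only sample. The factors were GST-fused human transcription factors from yeast, captured on glutathione beads, DNA-barcoded and pooled with that sample. Pools were incubated with 200 nmole of a random double-stranded 16-mer DNA library in Tris/NaCl/DTT/glycerol buffer at room temperature for 30 min, then washed, crosslinked with 0.1% formaldehyde, proximity-ligated with BsaI/T4 ligase (1 h, 37 °C), PCR-amplified and sequenced on an Illumina NextSeq500.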

Another experiment has as its target ETV5 (Homo sapiens, UniProt P41161 1-510). The following applies: protein: recombinant; tags: N-terminal GST; dsDNA, one strand shown. In outline:
as §1

The target in another experiment is HSF1 (Homo sapiens, UniProt Q00613 1-529). The settings on record: protein: recombinant; tags: N-terminal GST; chain copies: 3; dsDNA, one strand shown. In outline:
as §1

The next experiment addresses T2, SPIC (Homo sapiens, UniProt Q8N5J4 1-248).
T2 sequence: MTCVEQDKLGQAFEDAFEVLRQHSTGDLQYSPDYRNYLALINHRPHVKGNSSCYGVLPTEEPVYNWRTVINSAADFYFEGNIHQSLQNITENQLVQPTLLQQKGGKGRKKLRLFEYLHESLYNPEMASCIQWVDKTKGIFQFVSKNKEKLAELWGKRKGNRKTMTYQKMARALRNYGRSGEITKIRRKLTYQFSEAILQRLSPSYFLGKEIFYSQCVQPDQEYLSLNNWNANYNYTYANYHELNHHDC
The settings on record: protein: recombinant; tags: N-terminal GST; dsDNA, one strand shown. The gist of the method: as §1

A further experiment deals with ELF4 (Homo sapiens, UniProt Q99607 1-663). The settings on record: protein: recombinant; tags: N-terminal GST; dsDNA, one strand shown. The gist of the method: as §1
For the next experiment, the target named is T3, ELK4 (Homo sapiens, UniProt P28324-2 1-405).
T3 sequence: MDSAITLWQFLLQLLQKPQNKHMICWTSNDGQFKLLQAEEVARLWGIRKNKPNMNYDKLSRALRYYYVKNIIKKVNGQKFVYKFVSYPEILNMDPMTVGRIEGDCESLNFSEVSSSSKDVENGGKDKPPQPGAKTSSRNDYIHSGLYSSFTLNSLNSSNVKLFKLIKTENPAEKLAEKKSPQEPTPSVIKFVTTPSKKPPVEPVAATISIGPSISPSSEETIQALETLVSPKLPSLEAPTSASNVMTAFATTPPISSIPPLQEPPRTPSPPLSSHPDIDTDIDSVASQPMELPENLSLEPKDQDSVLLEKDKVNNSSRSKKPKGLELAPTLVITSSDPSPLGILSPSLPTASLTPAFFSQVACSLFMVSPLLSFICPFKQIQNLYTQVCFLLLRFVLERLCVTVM
The following applies: protein: recombinant; tags: N-terminal GST; dsDNA, one strand shown. In outline: as §1

For another experiment, the target named is T4, ETV2 (Homo sapiens, UniProt O00321 1-342).
T4 sequence: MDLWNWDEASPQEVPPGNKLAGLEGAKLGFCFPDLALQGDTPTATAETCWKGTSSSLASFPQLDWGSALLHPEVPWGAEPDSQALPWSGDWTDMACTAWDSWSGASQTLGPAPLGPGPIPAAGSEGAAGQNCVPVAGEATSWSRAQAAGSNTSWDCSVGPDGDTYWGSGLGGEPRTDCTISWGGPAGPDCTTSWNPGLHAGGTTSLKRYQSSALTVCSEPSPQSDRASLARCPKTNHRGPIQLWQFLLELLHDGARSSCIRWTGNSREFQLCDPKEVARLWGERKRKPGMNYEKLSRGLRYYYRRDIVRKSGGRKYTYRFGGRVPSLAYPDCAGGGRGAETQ
The following applies: protein: recombinant; tags: N-terminal GST; dsDNA, one strand shown. The gist of the method:
as §1

The target in a further experiment is T5, ELF3 (Homo sapiens, UniProt P78545 1-371).
T5 sequence: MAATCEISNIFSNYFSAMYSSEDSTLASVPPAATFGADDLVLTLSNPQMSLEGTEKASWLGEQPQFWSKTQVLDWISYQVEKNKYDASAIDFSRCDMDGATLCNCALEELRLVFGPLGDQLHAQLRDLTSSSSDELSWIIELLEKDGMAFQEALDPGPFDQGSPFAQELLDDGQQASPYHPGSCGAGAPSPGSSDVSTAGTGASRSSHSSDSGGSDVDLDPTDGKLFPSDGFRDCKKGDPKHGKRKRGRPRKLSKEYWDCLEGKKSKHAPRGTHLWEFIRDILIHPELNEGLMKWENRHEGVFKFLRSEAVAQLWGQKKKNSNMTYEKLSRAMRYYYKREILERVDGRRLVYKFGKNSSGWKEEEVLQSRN
The following applies: protein: recombinant; tags: N-terminal GST; dsDNA, one strand shown. In outline: as §1

The target of another experiment is CRX (Homo sapiens, UniProt O43186 1-299). The following applies: protein: recombinant; tags: N-terminal GST; dsDNA, one strand shown. In outline:
as §1

A further experiment has as its target ETV1 (Homo sapiens, UniProt P50549 1-477). The settings on record: protein: recombinant; tags: N-terminal GST; dsDNA, one strand shown. The gist of the method:
as §1

A further experiment has as its target T6, ERF (Homo sapiens, UniProt P50548 1-548).
T6 sequence: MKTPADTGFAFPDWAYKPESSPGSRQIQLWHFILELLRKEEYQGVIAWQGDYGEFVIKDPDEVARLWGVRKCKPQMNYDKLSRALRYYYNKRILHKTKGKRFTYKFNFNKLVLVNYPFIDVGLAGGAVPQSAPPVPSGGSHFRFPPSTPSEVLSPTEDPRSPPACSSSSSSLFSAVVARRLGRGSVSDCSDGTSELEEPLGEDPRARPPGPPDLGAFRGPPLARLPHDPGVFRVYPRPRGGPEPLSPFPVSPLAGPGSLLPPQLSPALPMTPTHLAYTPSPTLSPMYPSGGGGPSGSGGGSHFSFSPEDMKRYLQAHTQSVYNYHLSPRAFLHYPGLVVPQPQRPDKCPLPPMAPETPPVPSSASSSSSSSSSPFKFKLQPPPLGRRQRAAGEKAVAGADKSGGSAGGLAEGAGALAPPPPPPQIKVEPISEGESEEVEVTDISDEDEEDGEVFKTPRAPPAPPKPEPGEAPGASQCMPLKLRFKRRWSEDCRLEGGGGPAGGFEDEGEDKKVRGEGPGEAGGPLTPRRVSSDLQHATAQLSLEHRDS
The following applies: protein: recombinant; tags: N-terminal GST; dsDNA, one strand shown. In outline:
as §1

The next experiment has as its target T7, ETV3L (Homo sapiens, UniProt Q6ZN32 1-361).
T7 sequence: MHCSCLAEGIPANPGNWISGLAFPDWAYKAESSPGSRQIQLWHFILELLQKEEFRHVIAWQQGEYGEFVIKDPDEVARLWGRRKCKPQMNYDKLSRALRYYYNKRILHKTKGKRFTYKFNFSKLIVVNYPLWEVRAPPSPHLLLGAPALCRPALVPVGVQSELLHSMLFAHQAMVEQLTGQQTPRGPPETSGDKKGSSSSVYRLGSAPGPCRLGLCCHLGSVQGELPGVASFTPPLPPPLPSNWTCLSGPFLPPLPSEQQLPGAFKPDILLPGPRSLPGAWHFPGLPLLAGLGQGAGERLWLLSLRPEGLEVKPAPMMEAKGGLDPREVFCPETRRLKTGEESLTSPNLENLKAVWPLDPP
The following applies: protein: recombinant; tags: N-terminal GST; dsDNA, one strand shown. The gist of the method:
as §1

The next experiment addresses T8, ETS2 (Homo sapiens, UniProt P15036 1-469).
T8 sequence: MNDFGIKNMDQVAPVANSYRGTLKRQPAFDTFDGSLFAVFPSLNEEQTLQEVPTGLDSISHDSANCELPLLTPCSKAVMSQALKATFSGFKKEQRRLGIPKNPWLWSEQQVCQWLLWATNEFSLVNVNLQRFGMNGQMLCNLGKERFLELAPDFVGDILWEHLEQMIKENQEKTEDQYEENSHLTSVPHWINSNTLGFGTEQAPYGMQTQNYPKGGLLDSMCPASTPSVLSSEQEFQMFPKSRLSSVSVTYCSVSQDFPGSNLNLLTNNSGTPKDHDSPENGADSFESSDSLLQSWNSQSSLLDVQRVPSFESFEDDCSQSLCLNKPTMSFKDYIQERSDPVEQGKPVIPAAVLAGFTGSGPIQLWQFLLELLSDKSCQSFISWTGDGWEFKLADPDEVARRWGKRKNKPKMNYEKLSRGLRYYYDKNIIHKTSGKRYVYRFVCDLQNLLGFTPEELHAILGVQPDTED
The settings on record: protein: recombinant; tags: N-terminal GST; dsDNA, one strand shown. The gist of the method:
as §1

For the next experiment, the target named is T9, SPDEF (Homo sapiens, UniProt O95238 1-335).
T9 sequence: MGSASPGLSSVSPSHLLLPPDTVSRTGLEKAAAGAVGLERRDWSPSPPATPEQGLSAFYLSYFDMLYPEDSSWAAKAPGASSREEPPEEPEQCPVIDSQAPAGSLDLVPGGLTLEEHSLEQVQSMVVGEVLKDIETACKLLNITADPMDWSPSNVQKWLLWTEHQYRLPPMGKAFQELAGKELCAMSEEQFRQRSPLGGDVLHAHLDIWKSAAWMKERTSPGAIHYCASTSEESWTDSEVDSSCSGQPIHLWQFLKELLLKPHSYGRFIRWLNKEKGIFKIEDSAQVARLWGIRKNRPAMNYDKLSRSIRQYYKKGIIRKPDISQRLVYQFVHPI
The settings on record: protein: recombinant; tags: N-terminal GST; dsDNA, one strand shown. The gist of the method: as §1

Another experiment deals with T10, ETV7 (Homo sapiens, UniProt Q9Y603 1-341).
T10 sequence: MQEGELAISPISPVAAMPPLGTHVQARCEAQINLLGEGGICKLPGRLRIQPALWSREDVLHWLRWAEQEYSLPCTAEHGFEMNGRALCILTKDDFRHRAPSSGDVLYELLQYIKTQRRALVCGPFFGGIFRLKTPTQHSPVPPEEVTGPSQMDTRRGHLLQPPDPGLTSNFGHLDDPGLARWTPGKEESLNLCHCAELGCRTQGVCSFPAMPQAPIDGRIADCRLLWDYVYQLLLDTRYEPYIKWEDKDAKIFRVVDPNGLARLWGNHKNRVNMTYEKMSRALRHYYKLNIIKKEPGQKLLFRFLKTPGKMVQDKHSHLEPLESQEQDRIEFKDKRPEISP
The following applies: protein: recombinant; tags: N-terminal GST; dsDNA, one strand shown. The gist of the method:
as §1

For the next experiment, the target named is T11, ELF5 (Homo sapiens, UniProt Q9UKW6-2 1-255).
T11 sequence: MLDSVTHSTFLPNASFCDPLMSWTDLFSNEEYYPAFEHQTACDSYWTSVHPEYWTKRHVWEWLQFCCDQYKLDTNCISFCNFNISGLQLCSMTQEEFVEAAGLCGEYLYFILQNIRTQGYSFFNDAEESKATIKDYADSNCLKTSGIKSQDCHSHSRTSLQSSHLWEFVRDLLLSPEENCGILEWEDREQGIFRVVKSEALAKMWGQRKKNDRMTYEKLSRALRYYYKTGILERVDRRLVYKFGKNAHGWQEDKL
The following applies: protein: recombinant; tags: N-terminal GST; dsDNA, one strand shown. The gist of the method: as §1

For a further experiment, the target named is T12, ETV3 (Homo sapiens, UniProt P41162-2 1-143).
T12 sequence: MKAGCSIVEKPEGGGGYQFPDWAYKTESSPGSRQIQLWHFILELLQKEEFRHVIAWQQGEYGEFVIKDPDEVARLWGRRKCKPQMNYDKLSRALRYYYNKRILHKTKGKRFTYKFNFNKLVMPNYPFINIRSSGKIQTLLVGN
The settings on record: protein: recombinant; tags: N-terminal GST; dsDNA, one strand shown. In outline:
as §1

For another experiment, the target named is ETV6 (Homo sapiens, UniProt P41212 1-452). The following applies: protein: recombinant; tags: N-terminal GST; dsDNA, one strand shown. The gist of the method: as §1
Chain of ETV6 (P41212 whole entry): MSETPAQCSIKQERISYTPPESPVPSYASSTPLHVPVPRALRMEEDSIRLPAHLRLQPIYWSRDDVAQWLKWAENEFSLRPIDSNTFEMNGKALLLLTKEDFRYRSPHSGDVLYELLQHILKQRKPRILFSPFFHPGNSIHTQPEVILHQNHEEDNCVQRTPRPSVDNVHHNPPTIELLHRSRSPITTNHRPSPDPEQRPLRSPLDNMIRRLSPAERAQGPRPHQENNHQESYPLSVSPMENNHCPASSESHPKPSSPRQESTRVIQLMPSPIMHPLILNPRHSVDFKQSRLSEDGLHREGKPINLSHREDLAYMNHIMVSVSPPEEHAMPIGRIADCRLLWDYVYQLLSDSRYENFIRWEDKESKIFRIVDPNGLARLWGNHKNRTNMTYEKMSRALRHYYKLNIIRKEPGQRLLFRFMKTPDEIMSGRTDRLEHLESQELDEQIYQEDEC

Chain of ETV5 (P41161 whole entry): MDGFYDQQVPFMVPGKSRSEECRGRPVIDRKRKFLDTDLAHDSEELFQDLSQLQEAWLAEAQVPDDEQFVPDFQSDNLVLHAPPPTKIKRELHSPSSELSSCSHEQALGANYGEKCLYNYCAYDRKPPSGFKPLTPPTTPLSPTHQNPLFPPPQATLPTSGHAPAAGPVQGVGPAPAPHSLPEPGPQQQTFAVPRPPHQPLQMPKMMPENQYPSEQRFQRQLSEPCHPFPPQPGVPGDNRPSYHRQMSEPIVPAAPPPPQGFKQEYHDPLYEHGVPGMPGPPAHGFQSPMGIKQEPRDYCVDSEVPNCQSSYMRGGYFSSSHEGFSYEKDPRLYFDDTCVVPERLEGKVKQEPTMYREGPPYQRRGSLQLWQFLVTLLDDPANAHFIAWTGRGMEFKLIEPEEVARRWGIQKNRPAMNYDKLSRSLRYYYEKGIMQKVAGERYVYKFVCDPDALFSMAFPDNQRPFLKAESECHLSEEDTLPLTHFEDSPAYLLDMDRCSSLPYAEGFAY
Chain of ELF4 (Q99607 whole entry): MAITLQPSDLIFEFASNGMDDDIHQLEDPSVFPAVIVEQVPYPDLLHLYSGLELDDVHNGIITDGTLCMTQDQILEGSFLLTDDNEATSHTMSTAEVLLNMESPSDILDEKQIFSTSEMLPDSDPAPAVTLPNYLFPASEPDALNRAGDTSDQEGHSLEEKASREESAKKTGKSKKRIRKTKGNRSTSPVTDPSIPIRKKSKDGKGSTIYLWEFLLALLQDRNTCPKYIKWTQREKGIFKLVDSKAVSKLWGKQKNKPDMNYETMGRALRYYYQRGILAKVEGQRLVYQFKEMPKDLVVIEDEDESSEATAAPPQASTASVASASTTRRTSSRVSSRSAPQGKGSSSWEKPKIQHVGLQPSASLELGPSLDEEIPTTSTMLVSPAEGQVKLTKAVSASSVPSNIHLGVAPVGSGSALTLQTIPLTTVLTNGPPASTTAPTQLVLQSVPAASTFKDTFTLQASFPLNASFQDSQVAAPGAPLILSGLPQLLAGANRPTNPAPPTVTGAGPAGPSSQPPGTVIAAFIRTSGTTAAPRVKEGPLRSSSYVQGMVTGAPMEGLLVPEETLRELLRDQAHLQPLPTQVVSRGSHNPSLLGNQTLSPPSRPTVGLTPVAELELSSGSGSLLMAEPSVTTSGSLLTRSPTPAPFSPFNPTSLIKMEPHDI
Chain of HSF1 (Q00613 whole entry): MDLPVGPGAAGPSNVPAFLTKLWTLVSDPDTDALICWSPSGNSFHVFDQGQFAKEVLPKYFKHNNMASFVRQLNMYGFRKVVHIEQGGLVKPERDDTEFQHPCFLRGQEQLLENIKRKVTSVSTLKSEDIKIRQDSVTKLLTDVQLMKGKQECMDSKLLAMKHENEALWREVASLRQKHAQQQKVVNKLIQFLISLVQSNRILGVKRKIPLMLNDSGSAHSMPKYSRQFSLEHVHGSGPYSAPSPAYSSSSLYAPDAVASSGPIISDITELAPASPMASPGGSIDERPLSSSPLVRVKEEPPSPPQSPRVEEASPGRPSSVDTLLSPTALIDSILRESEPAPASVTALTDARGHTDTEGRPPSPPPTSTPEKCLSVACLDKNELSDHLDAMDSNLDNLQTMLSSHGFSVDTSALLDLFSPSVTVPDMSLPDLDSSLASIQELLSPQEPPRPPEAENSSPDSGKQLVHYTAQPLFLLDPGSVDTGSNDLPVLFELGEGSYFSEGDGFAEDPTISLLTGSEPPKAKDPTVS
Chain of ETV1 (P50549 whole entry): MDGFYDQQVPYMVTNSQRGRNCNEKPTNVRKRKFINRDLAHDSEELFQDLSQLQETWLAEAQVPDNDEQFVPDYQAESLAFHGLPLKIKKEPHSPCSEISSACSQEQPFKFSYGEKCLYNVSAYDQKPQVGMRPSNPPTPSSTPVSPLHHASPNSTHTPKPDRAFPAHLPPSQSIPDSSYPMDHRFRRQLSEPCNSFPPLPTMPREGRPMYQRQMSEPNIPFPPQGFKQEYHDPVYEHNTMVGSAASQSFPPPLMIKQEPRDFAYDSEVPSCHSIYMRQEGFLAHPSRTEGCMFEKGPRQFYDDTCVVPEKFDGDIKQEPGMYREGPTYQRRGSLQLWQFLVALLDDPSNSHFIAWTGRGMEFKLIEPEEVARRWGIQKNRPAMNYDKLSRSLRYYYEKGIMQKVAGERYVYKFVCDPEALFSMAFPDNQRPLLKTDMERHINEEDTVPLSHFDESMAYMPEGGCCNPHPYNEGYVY
Chain of CRX (O43186 whole entry): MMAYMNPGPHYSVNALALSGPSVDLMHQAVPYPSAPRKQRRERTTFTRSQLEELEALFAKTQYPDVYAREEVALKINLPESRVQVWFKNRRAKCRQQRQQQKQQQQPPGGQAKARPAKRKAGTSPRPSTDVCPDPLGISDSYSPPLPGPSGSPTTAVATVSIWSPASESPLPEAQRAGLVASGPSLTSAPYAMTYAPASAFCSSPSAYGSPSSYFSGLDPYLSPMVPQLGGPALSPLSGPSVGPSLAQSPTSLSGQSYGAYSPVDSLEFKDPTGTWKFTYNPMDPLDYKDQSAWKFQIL

As to TTACAT, the binding signal with FEV was 1.3 fold enrichment (6-mer frequency, TF over GST control); with ETV5, 1.31 fold enrichment (6-mer frequency, TF over GST control); with HSF1 it was 1.45 fold enrichment (6-mer frequency, TF over GST control); in the experiment with SPIC it was 1.34 fold enrichment (6-mer frequency, TF over GST control); with ELF4 it was 1.34 fold enrichment (6-mer frequency, TF over GST control); with ELK4, 1.34 fold enrichment (6-mer frequency, TF over GST control). The binding signal with ETV2 was 1.43 fold enrichment (6-mer frequency, TF over GST control); with ELF3 it was 1.4 fold enrichment (6-mer frequency, TF over GST control); with CRX, 1.81 fold enrichment (6-mer frequency, TF over GST control); with ETV1, 1.39 fold enrichment (6-mer frequency, TF over GST control); with ERF, 1.41 fold enrichment (6-mer frequency, TF over GST control); in the experiment with ETV3L it was 1.26 fold enrichment (6-mer frequency, TF over GST control). Moreover, the binding signal with ETS2 was 1.34 fold enrichment (6-mer frequency, TF over GST control); with SPDEF, 1.41 fold enrichment (6-mer frequency, TF over GST control); in the experiment with ETV7, 1.2 fold enrichment (6-mer frequency, TF over GST control); with ELF5, 1.35 fold enrichment (6-mer frequency, TF over GST control); with ETV3 it was 1.3 fold enrichment (6-mer frequency, TF over GST control); with ETV6, 1.27 fold enrichment (6-mer frequency, TF over GST control).
